In all, about 16,000 sequences were measured (“rpm ratio (pull-down/input)”: median about 0.94, highest 2% from about 1.7 on). For the sample, the highest values were picked, then their nearest neighbours and some sequences at random.
The sequences below were run against T1, MBP-FoxP1dN (Mus musculus, UniProt P58462 326-579) (assay: PD-seq (MBP pull-down with sequencing); 20 mM Tris-HCl pH 7.5, 100 mM NaCl, 1.5 mM MgCl2, 0.4 uM protein, 0.1 uM dsDNA library, 30 min, room temperature, amylose pull-down; high values mean tight binding). Conditions: protein: recombinant; tags: His6-MBP; chain copies: 2; dsDNA, one strand shown.
T1 sequence: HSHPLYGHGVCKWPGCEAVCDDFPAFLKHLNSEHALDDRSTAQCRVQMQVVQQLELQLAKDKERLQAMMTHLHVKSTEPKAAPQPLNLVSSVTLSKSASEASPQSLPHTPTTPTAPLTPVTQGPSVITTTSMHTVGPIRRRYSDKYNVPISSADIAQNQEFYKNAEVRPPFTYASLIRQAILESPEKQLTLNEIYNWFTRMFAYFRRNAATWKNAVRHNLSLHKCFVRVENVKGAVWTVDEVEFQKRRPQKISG
Outline: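 In Tris pH 7.5 buffer with NaCl and MgCl2, 0.4 µM His6-MBP-tagged mouse FoxP3 or FoxP1 fragment lacking the N-terminus, from E. coli, met 0.1 µM Klenow-filled double-stranded degenerate DNA library for 30 min at room temperature. Three washes on amylose resin followed capture of the complexes, then proteinase K release of DNA, PCR barcoding and Illumina sequencing. Binding is taken as pooled-replicate reads-per-million enrichment of pull-down relative to input.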

| Sequence | binding signal |
| --- | --- |
| GATGATTGTTCTCCCAGCTGATGAATTATGATGATCGAGTAAACAAATTTTCCTAATCTTTCTGTTCAAGCGCCATCTAC | 1.15 RPM ratio (pull-down/input) |
| GATGATTGTTCTCCCAGCTGATGAATTTTTTGTTTCGAGTAAACAAATTTTCCTAATCTTTCTGTTCAAGCGCCATCTAC | 1.13 RPM ratio (pull-down/input) |
| GATGATTGTTCTCCCAGCTGATGAATTTGTTTCGTCGAGTAAACAAATTTTCCTAATCTTTCTGTTCAAGCGCCATCTAC | 1.3 RPM ratio (pull-down/input) |
| GATGATTGTTCTCCCAGCTGATGAATTATGTAAATCGAGTAAACAAATTTTCCTAATCTTTCTGTTCAAGCGCCATCTAC | 1.47 RPM ratio (pull-down/input) |
| GATGATTGTTCTCCCAGCTGATGAATTTGTTTGGTCGAGTAAACAAATTTTCCTAATCTTTCTGTTCAAGCGCCATCTAC | 2.1 RPM ratio (pull-down/input) |
| GATGATTGTTCTCCCAGCTGATGAATTTTGTTGCTCGAGTAAACAAATTTTCCTAATCTTTCTGTTCAAGCGCCATCTAC | 1.79 RPM ratio (pull-down/input) |
| GATGATTGTTCTCCCAGCTGATGAATTCCGTCCTTCGAGTAAACAAATTTTCCTAATCTTTCTGTTCAAGCGCCATCTAC | 0.801 RPM ratio (pull-down/input) |
| GATGATTGTTCTCCCAGCTGATGAATTGTACCACTCGAGTAAACAAATTTTCCTAATCTTTCTGTTCAAGCGCCATCTAC | 0.996 RPM ratio (pull-down/input) |
| GATGATTGTTCTCCCAGCTGATGAATTGCGATAATCGAGTAAACAAATTTTCCTAATCTTTCTGTTCAAGCGCCATCTAC | 1.43 RPM ratio (pull-down/input) |
| GATGATTGTTCTCCCAGCTGATGAATTTATTATGTCGAGTAAACAAATTTTCCTAATCTTTCTGTTCAAGCGCCATCTAC | 1.4 RPM ratio (pull-down/input) |
| GATGATTGTTCTCCCAGCTGATGAATTGTTGCACTCGAGTAAACAAATTTTCCTAATCTTTCTGTTCAAGCGCCATCTAC | 1.76 RPM ratio (pull-down/input) |
| GATGATTGTTCTCCCAGCTGATGAATTGCGCGAATCGAGTAAACAAATTTTCCTAATCTTTCTGTTCAAGCGCCATCTAC | 1.14 RPM ratio (pull-down/input) |
| GATGATTGTTCTCCCAGCTGATGAATTTGTAATGTCGAGTAAACAAATTTTCCTAATCTTTCTGTTCAAGCGCCATCTAC | 1.26 RPM ratio (pull-down/input) |
| GATGATTGTTCTCCCAGCTGATGAATTATGACTGTCGAGTAAACAAATTTTCCTAATCTTTCTGTTCAAGCGCCATCTAC | 0.934 RPM ratio (pull-down/input) |
| GATGATTGTTCTCCCAGCTGATGAATTGTTTTTTTCGAGTAAACAAATTTTCCTAATCTTTCTGTTCAAGCGCCATCTAC | 2.25 RPM ratio (pull-down/input) |
| GATGATTGTTCTCCCAGCTGATGAATTGTTGTATTCGAGTAAACAAATTTTCCTAATCTTTCTGTTCAAGCGCCATCTAC | 2.21 RPM ratio (pull-down/input) |
| GATGATTGTTCTCCCAGCTGATGAATTTTATACATCGAGTAAACAAATTTTCCTAATCTTTCTGTTCAAGCGCCATCTAC | 1.09 RPM ratio (pull-down/input) |
| GATGATTGTTCTCCCAGCTGATGAATTTGCGATCTCGAGTAAACAAATTTTCCTAATCTTTCTGTTCAAGCGCCATCTAC | 0.924 RPM ratio (pull-down/input) |
| GATGATTGTTCTCCCAGCTGATGAATTCCATGTGTCGAGTAAACAAATTTTCCTAATCTTTCTGTTCAAGCGCCATCTAC | 0.939 RPM ratio (pull-down/input) |
| GATGATTGTTCTCCCAGCTGATGAATTGGAATATTCGAGTAAACAAATTTTCCTAATCTTTCTGTTCAAGCGCCATCTAC | 0.93 RPM ratio (pull-down/input) |

| Sequence | binding signal |
| --- | --- |
| GATGATTGTTCTCCCAGCTGATGAATTATTGCCATCGAGTAAACAAATTTTCCTAATCTTTCTGTTCAAGCGCCATCTAC | 1.24 RPM ratio (pull-down/input) |
| GATGATTGTTCTCCCAGCTGATGAATTGAATTGTTCGAGTAAACAAATTTTCCTAATCTTTCTGTTCAAGCGCCATCTAC | 0.984 RPM ratio (pull-down/input) |
| GATGATTGTTCTCCCAGCTGATGAATTGTTTCCCTCGAGTAAACAAATTTTCCTAATCTTTCTGTTCAAGCGCCATCTAC | 1.41 RPM ratio (pull-down/input) |
| GATGATTGTTCTCCCAGCTGATGAATTGTCCACATCGAGTAAACAAATTTTCCTAATCTTTCTGTTCAAGCGCCATCTAC | 1.33 RPM ratio (pull-down/input) |
| GATGATTGTTCTCCCAGCTGATGAATTATCAAAATCGAGTAAACAAATTTTCCTAATCTTTCTGTTCAAGCGCCATCTAC | 1.22 RPM ratio (pull-down/input) |
| GATGATTGTTCTCCCAGCTGATGAATTGTTGCAATCGAGTAAACAAATTTTCCTAATCTTTCTGTTCAAGCGCCATCTAC | 1.87 RPM ratio (pull-down/input) |
| GATGATTGTTCTCCCAGCTGATGAATTGTGTGCCTCGAGTAAACAAATTTTCCTAATCTTTCTGTTCAAGCGCCATCTAC | 1.14 RPM ratio (pull-down/input) |
| GATGATTGTTCTCCCAGCTGATGAATTGTCATATTCGAGTAAACAAATTTTCCTAATCTTTCTGTTCAAGCGCCATCTAC | 1.17 RPM ratio (pull-down/input) |
| GATGATTGTTCTCCCAGCTGATGAATTTTTTAGATCGAGTAAACAAATTTTCCTAATCTTTCTGTTCAAGCGCCATCTAC | 0.923 RPM ratio (pull-down/input) |
| GATGATTGTTCTCCCAGCTGATGAATTCGTATTGTCGAGTAAACAAATTTTCCTAATCTTTCTGTTCAAGCGCCATCTAC | 2.07 RPM ratio (pull-down/input) |
| GATGATTGTTCTCCCAGCTGATGAATTACATTCCTCGAGTAAACAAATTTTCCTAATCTTTCTGTTCAAGCGCCATCTAC | 1.2 RPM ratio (pull-down/input) |
| GATGATTGTTCTCCCAGCTGATGAATTGATCTAATCGAGTAAACAAATTTTCCTAATCTTTCTGTTCAAGCGCCATCTAC | 1.19 RPM ratio (pull-down/input) |
| GATGATTGTTCTCCCAGCTGATGAATTTAGTTTTTCGAGTAAACAAATTTTCCTAATCTTTCTGTTCAAGCGCCATCTAC | 1.19 RPM ratio (pull-down/input) |
| GATGATTGTTCTCCCAGCTGATGAATTAAACAACTCGAGTAAACAAATTTTCCTAATCTTTCTGTTCAAGCGCCATCTAC | 1.84 RPM ratio (pull-down/input) |
| GATGATTGTTCTCCCAGCTGATGAATTACTGATGTCGAGTAAACAAATTTTCCTAATCTTTCTGTTCAAGCGCCATCTAC | 1.37 RPM ratio (pull-down/input) |
| GATGATTGTTCTCCCAGCTGATGAATTGTCTATTTCGAGTAAACAAATTTTCCTAATCTTTCTGTTCAAGCGCCATCTAC | 1.31 RPM ratio (pull-down/input) |
| GATGATTGTTCTCCCAGCTGATGAATTGCCCAGTTCGAGTAAACAAATTTTCCTAATCTTTCTGTTCAAGCGCCATCTAC | 0.931 RPM ratio (pull-down/input) |
| GATGATTGTTCTCCCAGCTGATGAATTGGTTTTATCGAGTAAACAAATTTTCCTAATCTTTCTGTTCAAGCGCCATCTAC | 1.14 RPM ratio (pull-down/input) |
| GATGATTGTTCTCCCAGCTGATGAATTAATGTTATCGAGTAAACAAATTTTCCTAATCTTTCTGTTCAAGCGCCATCTAC | 1.95 RPM ratio (pull-down/input) |
| GATGATTGTTCTCCCAGCTGATGAATTCTTCACATCGAGTAAACAAATTTTCCTAATCTTTCTGTTCAAGCGCCATCTAC | 1.08 RPM ratio (pull-down/input) |

— PMC12820563, “FoxP3 forms a head-to-head dimer in vivo and stabilizes its multimerization on adjacent microsatellites”
